In ChEMBL document CHEMBL3988442, “University of Dundee, Small-Polar-MMV Screening Library” (2021):
About 13,000 (27%) of roughly 48,000 compounds showed an effect of 50% or more. Some of the results follow.

Tested on: Wolbachia pipientis
Experiment: Anti-Wolbachia Cell-Based Screen
Format: functional
Parameters: scale not given: in the data most compounds retested in dose-response had high values
Conditions: 5 µM

| SMILES | Percent Effect |
| --- | --- |
| O=C(O)C(F)(F)F.O=C(O)C(F)(F)F.c1cncc(COCc2nnc3n2CCN(Cc2cccs2)C3)c1 | -10.65% |
| CCCNc1ncc(CN2CCC3(CC2)CNC(=O)C3)cn1 | -5.134% |
| COc1ccc(CN2CCC3(CC2)CN(c2ccccn2)CCO3)cc1.O=C(O)C(F)(F)F.O=C(O)C(F)(F)F | -0.9926% |
| CC(C)NC(=O)[C@@H]1CN(C)C[C@]12COc1ccc(F)cc1C2=O | 126.3% |
| CNC(=O)NC(=O)CN1CCN(c2ccc(C(=O)OC)cc2)CC1C (centres undefined) | 123.3% |
| CS(=O)(=O)NC[C@]12COC[C@H]1CN(CCc1ccccc1)C2.O=C(O)C(F)(F)F | 1.225% |
| CSc1nnc(C2CCN(C(=O)N3CCOCC3)CC2)n1C(C)C | 91.83% |
| COc1cccc(Nc2nc(C3CCNCC3)c3ccccn23)c1.Cl | 85.66% |
| O=S(=O)(Nc1cnn(C2CCOCC2)c1)c1c(F)cccc1F | -13.72% |
| Cc1cnn(CC2CCCN2C(=O)c2cccc(S(C)(=O)=O)c2)c1 (centres undefined) | 115.2% |
| CN(C)CC(C)(O)CNC(=O)Nc1sc2ccccc2c1Cl (centres undefined) | 1.378% |
| COCCCN1C(=O)CC[C@H]2CN(c3ccnc4ccccc34)CC[C@H]21 | -6.412% |
| CC(NC(=O)Cc1ccccc1F)(C(N)=O)c1cccc(Cl)c1 (centres undefined) | 85.68% |
| CN(C)CCn1ccc(NC(=O)NC(C)(C)c2nccs2)n1 | 4.261% |
| CN1CC[C@]2(CN(CC3CC3)C[C@H]2c2ccccc2)C1=O | 103.2% |
| CCn1nc(C)cc1C(=O)N1C[C@@H]2C[C@@H](c3nc(C)cs3)O[C@@H]2C1 | 100.8% |
| Cc1nn(C)c(N(C)C)c1CNC(C)c1cccnc1 (centres undefined) | 9.889% |
| CNC(=O)NC(=O)COc1c(C(C)=O)ccc(Cl)c1Cl | 18.02% |
| CCc1cc(N(C)Cc2c(C)nn(C)c2C)n2nccc2n1 | -6.903% |
| O=C1N(Cc2cccc(F)c2)CCC12CCCN(c1ncc(F)cn1)C2 (centres undefined) | 102% |
| CNC(=O)[C@@H](c1ccccc1)N1CCC[C@H]1C(=O)NCc1cccnc1.Cl.Cl | -3.423% |
| COC[C@H]1CNC(=O)[C@@H]2CCN(Cc3ccc(F)cc3)CC[C@H]12.O=C(O)C(F)(F)F | -11.52% |
| N#Cc1ccc(CS(=O)(=O)NC(=O)c2ccc3c(c2)COC3)cc1 | -4.05% |
| NC(=O)COc1cccc(C(=O)N2CCCC(n3ccnc3)C2)c1 (centres undefined) | 2.122% |
| CCOc1ccc(NC(=O)c2oc(CC)cc2C)cc1CO | -16.02% |

| SMILES | Percent Effect |
| --- | --- |
| CCOc1ccc(CC(CNC(=O)c2ccc(C)s2)C(N)=O)cc1 (centres undefined) | -16.33% |
| Cc1ccc(C(=O)N2CC[C@H]3[C@H]2CCN3CC2CCOCC2)cc1F.O=C(O)C(F)(F)F | 1.153% |
| Cc1cc(N2CCC3(CCCN(C4CCOCC4)C3=O)C2)ccn1 (centres undefined) | 118.2% |
| O=C(CN1CCSC2(CCCCC2)C1)NCC(F)(F)F | -26.69% |
| O=C(c1ccncc1F)N1CCc2ncnc(N3CCOCC3)c2CC1 | 22.92% |
| O[C@H]1[C@H](NCCc2ccccn2)c2ccccc2C12CCNCC2 | 4.411% |
| Cc1cc2n(n1)CC(CNCc1cnn(C)c1)CN2 (centres undefined) | -3.792% |
| c1ccc(-n2ccnc2)c(CNCC2CNc3ccnn3C2)c1 (centres undefined) | -6.615% |
| CC(C)NC(=O)NCc1ccc(C(=O)NC(C)Cn2cccn2)cc1 (centres undefined) | 146.4% |
| O=C(O)C(F)(F)F.O=C(O)C(F)(F)F.O=C(O)CN1CCCC2(CCN2Cc2cccc(F)c2)C1 (centres undefined) | 109.4% |
| NC(=O)C1CCN(CC(=O)NCCn2cc(Cl)cn2)CC1 | -2.539% |
| CSCC1CCN(c2nc(N)ncc2C)CC1 | -31.92% |
| COc1ccccc1CC(=O)NS(=O)(=O)c1ccc(NC(C)=O)cc1 | 120.5% |
| CCN1CCCc2cc(CN3CCc4c(nc(C)[nH]c4=O)C3)ccc21 | 149.4% |
| c1cc(C2CCN(Cc3nc(-c4ccsc4)no3)CC2)[nH]n1 | -22.06% |
| Cc1ccc(-c2noc(CN3CCC(N4CCNC4=O)CC3)n2)cc1 | 76.33% |
| CC(C)C(C)(C#N)NC(=O)Cn1cc(C(N)=O)c(-c2ccccc2)n1 (centres undefined) | 12.8% |
| CCOC(=O)c1coc(N2CCC(N3CCC(O)CC3)CC2)n1 | -0.9238% |
| COc1c(C)cnc(CNC(=O)CCOCc2ccccc2)c1C | 7.332% |
| COc1ccc(OC)c(C2CCN(Cc3nc(C)n4ccccc34)C2)c1 (centres undefined) | 11.21% |
| CCOc1ccc(CN2CCN(C(=O)c3cc(C4CC4)[nH]n3)CC2)cc1 | 100.1% |
| CS(=O)(=O)N1CC[C@@H]2[C@@H]1CCN2Cc1ccc2c(c1)OCO2.O=C(O)C(F)(F)F | -17.32% |
| CCCn1nc(C)c(-c2cncn2CCN(C)C2CCCC2)c1C.Cl | 99.02% |
| CC(C)c1nc(C2CCCN2C(=O)CN(C)Cc2ccccc2)no1 (centres undefined) | -1.303% |
| O=C(O)CC(O)(CC(=O)O)C(=O)O.c1ccc([C@@H]2CN(Cc3ccncc3)C[C@H]2c2cc[nH]n2)cc1 | 114% |

| SMILES | Percent Effect |
| --- | --- |
| Cc1nc(C2CCCN(C(=O)c3ccc(Cn4cccn4)o3)C2)no1 (centres undefined) | -2.072% |
| CC(O)CNc1c(NCc2ccco2)c(=O)c1=O (centres undefined) | 135.5% |
| O=C(NC1CC1)C1CCc2nnc(-c3cccnc3)n21 (centres undefined) | 102.7% |
| Cn1cc(C(=O)NCCC(=O)N2CCCCC2)c(-c2cccnc2)n1 | -19.31% |
| O=C(CCc1ccc(Cl)cc1)N1CCC(O)(C(F)(F)F)C1 (centres undefined) | 8.106% |
| O=C(Nc1ccccc1)C1CN(C(=O)c2cccs2)CC12CCOCC2 (centres undefined) | -0.3117% |
| CC(=O)c1c(F)cccc1N1CCC(C(N)=O)CC1 | 16.85% |
| CC(=O)N(Cc1ncc(C)o1)C1CCN(Cc2ccccc2F)C1 (centres undefined) | 139.2% |
| COc1ncccc1C(=O)Nc1nc2c(s1)CN(S(=O)(=O)C1CC1)CC2 | -5.987% |
| Cc1ccccc1CC(C)(C)NC(=O)CCOc1cccc(C(N)=O)c1 | -6.35% |
| CC(C)Oc1ccccc1C(=O)NC1CC(=O)N(CC(F)(F)F)C1 (centres undefined) | -7.447% |
| CCC(C)(C)NC(=O)CSCc1ccc(S(=O)(=O)N(C)C)o1 | 5.588% |
| CN(CC(N)=O)Cc1ccc(F)cc1Cl | -24.21% |
| O=C(c1scc2c1OCCO2)N1CCN(Cc2cccc(F)c2)CC1 | -25.63% |
| c1ccc2c(N3CCCCC3Cn3cncn3)ncnc2c1 (centres undefined) | -5.98% |
| CCc1cc(N2CCC(n3cc(C(=O)NCC(C)C)nn3)CC2)ncn1 | -7.159% |
| Cn1c(Cn2cccn2)nnc1C1CCCN(c2ccncc2F)C1 (centres undefined) | 5.271% |
| Cc1cccc(C(=O)N2CCc3c(COCC4CC4)cncc3C2)n1 | -8.984% |
| CC(C)(CN1CCCC1)CN1CCC(Cn2cc(CCO)nn2)CC1 | 39.97% |
| O=C(O)CCC(=O)N1CCC(c2noc3cc(F)ccc23)CC1 | 117.2% |
| CNC(=O)c1ccc(CN(C(=O)c2scnc2C)C2CC2)cc1 | 4.078% |
| CCCNCc1cc2c(C)cc(C)cc2n2c(=O)n(C)nc12 | -10.06% |
| CCOc1ccccc1CCNC(=O)NCC(O)c1cccs1 (centres undefined) | -11.69% |
| CC(C)(C)NC(=O)NCc1cnn2ccccc12 | -7.455% |
| Cl.NCCc1cn(Cc2ccccn2)c2ccccc12 | 119.5% |

| SMILES | Percent Effect |
| --- | --- |
| COc1ccc(CCc2nnc(NC(=O)C3CC34CCC4)s2)cc1OC (centres undefined) | 134.8% |
| Cc1ccc(NC(=O)NCC2(N3CCOCC3)CCSC2)c(C)c1 (centres undefined) | -11.49% |
| COc1ccccc1C1(CNc2cn[nH]c(=O)c2Cl)CC1 | 2.708% |
| COC(C)(C)c1noc(C2(C#N)CCCCC2)n1 | -1.328% |
| Cc1cccc(CN2CCc3[nH]nc(C(=O)N(C)C)c3C2)n1.O=C(O)C(F)(F)F | -6.855% |
| O=C(NCCc1cccs1)N1CCCC1CCCO (centres undefined) | -4.53% |
| O=C(Cc1cccs1)N1C[C@@H]2CN(Cc3ccoc3)CCO[C@@H]2C1.O=C(O)C(F)(F)F | -6.419% |
| Cc1cccc(NC2CCN(C(=O)Nc3ccc(F)cc3C)CC2)n1 | 119.5% |
| O=C(c1ccnnc1)N1C[C@@H]2CC[C@H](Oc3cccc(F)c3)[C@@H]2C1 | -13.73% |
| Cc1ccc(CN2CCn3cc(CN(C)Cc4ccco4)nc3C2)o1.O=C(O)C(F)(F)F.O=C(O)C(F)(F)F | 18.64% |
| Cn1c(=O)c2cc(C(=O)NCCc3ccccc3)ccc2n(C)c1=O | 97.39% |
| Cc1cc(N(C)C)nc(N2CC(n3cccn3)C2)n1 | -0.4027% |
| CC(Cc1ccccn1)N(C)C(=O)c1ncc[nH]1 (centres undefined) | -16.95% |
| Cc1nn(C)c(C)c1-c1c(-c2ccccc2)ncn1[C@H](CO)C(=O)O | -8.389% |
| COCCCNC(=O)C(C)(C)N(C)C1CCCC1 | 11.81% |
| Fc1cccc(CNCC2OCCc3cn(CC4CCOCC4)nc32)c1.O=C(O)C(F)(F)F (centres undefined) | -13.58% |
| COc1ccc(C(C)N2CCC(CNC(C)=O)CC2)cc1Cl (centres undefined) | 4.452% |
| CC(C)(CO)CNC(=O)c1ccnn1-c1ccc2ccccn12 | -11.35% |
| CC(C)Oc1cccc(CC(=O)NC2CCN(CC(N)=O)CC2)c1 | -2.756% |
| CCN(Cc1ccc(-c2ccccn2)cc1)C1CCS(=O)(=O)C1 (centres undefined) | -8.377% |
| O=S(=O)(C1CC1)N1CCc2ncc(Cn3cccn3)n2CC1 | -13.53% |
| CCc1nnc2n1CCN(CCC(=O)Nc1sccc1C#N)C2 | 88.78% |
| O=C(CCc1cccnc1)N1CCCC(n2cncn2)C1 (centres undefined) | -7.114% |
| CC(C)c1ccc(NC2CCCN(Cc3ccncc3)C2)cc1 (centres undefined) | -12.89% |
